Test results taken from PubChem BioAssay AID651899 (Broad Institute, 2012).
Measured potencies and affinities stand elsewhere. A number with no mark means an inactive call. The rule behind the calls is not given here.

assay: HEK293 cell viability loss – plate reader, cherry-pick, cytotoxicity control, dose response (AID 651899); conditions: series mostly up to 26 µM; activity change, negative = cytotoxicity: at the top concentration;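 note: cells exposed to compound for 48 hours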

Going from `Cc1cc(C(=O)CSc2nncs2)c(C)n1-c1ccc2c(c1)OCO2` to `O=C(CSc1nncs1)N1c2ccccc2Sc2ccccc21`, the “activity change, negative = cytotoxicity” value rises from -23.3% to -12.5%.

First: O=C(N[C@@H]1CC[C@H](CCn2cc(-c3cccnc3)nn2)O[C@@H]1CO)c1ccccc1F
Second: Cc1ccccc1S(=O)(=O)NCC[C@H]1CC[C@@H](NC(=O)Nc2cccc(F)c2)[C@H](CO)O1
The “activity change, negative = cytotoxicity” value of the first is higher: 7.06% for the first, -4.64% for the second.

First: Cc1nc2nc(SCC(=O)NCc3ccco3)nn2c(C)c1Cc1ccccc1
Second: Cc1c2cnn(CC(=O)NCc3ccccn3)c(=O)c2c(C)n1Cc1ccc(Cl)cc1
The “activity change, negative = cytotoxicity” value of the first is lower: -21.3% for the first, 26.4% for the second.

Going from `COc1ccc(C(=O)C2CCCN(C(=O)c3ccc(C(C)=O)s3)C2)c(C)c1` (stereo unspecified) to `COc1ccc(NC2CCCN(C(=O)c3ccc(C(C)=O)s3)C2)cc1` (stereo unspecified), the “activity change, negative = cytotoxicity” value rises from -17.8% to 42.4%.

Compared with `O=C(Nc1ccc(NS(=O)(=O)c2ccccc2)cc1)c1cccnc1`, `CCCOC(=O)c1cccc(NC(=O)c2cccnc2)c1` is higher in “activity change, negative = cytotoxicity” value: -18.6% for the first, 2.6% for the second.

First: Cc1cnc(C(=O)NC2CC(C)(C)Cc3c2cnn3-c2cccc(F)c2)cn1 (stereo unspecified)
Second: O=C(Nc1ncc2c(n1)CC(c1ccccc1)CC2=O)c1ccco1 (stereo unspecified)
The “activity change, negative = cytotoxicity” value of the first is lower: -10.2% for the first, 18.7% for the second.

Going from `O=C(Nc1nccs1)[C@H]1[C@H](CO)[C@H]2Cn3c(ccc(-c4cccnc4)c3=O)[C@H]2N1CC1CCCC1` to `CN(C)C(=O)C[C@@H]1C[C@@H]2c3cc(NC(=O)c4cccnc4)ccc3O[C@@H]2[C@@H](CO)O1`, the “activity change, negative = cytotoxicity” value falls from -6.31% to -8.22%.

First: COc1ccc(NC(=O)c2ccc(Cl)nc2)cc1S(=O)(=O)N1CCOCC1
Second: O=C(Nc1cccnc1)c1ccc(Cl)c(Cl)c1
The “activity change, negative = cytotoxicity” value of the first is lower: -21.3% for the first, 8.49% for the second.

First: O=C(c1ccncc1)N1CC[C@@H]2[C@@H](CO)Nc3ccc(Br)cc3[C@@H]21
Second: O=C(Cc1ccccc1)N1CC[C@@H]2[C@H]1c1cc(Br)ccc1N[C@@H]2CO
The “activity change, negative = cytotoxicity” value of the first is higher: 14.1% for the first, 0.854% for the second.

First: COc1cc(C(=O)Nc2cccnc2)cc(OC)c1OC
Second: COc1cc2cnc(-c3cccnc3)cc2cc1OC
The “activity change, negative = cytotoxicity” value of the first is lower: -20.2% for the first, 11.7% for the second.

First: CCc1nn(CC(=O)N2CCN(Cc3ccc4c(c3)OCO4)CC2)c(=O)c2cc3occc3n12
Second: CCCN1CCN(C(=O)C2CCN(c3nnc(C)c4c(C)n(-c5ccc(C)cc5)nc34)CC2)CC1
The “activity change, negative = cytotoxicity” value of the first is higher: 7.76% for the first, -11.5% for the second.

First: O=C(Nc1ccc(F)c(F)c1)c1ccc(-n2cncn2)c([N+](=O)[O-])c1
Second: CC(=O)c1ccc(N2CCN(c3ncccn3)CC2)c([N+](=O)[O-])c1
The “activity change, negative = cytotoxicity” value of the first is lower: 8.6% for the first, 16.1% for the second.

Going from `Cn1ncc2cc3c(Nc4ccc(Cl)cc4)cccc3nc21` to `CN1CCCC1CCOC(C)(c1ccccc1)c1ccc(Cl)cc1` (stereo unspecified), the “activity change, negative = cytotoxicity” value rises from -13.1% to 18.1%.

Going from `COC(=O)C1=C(C)Nc2sc(C(N)=O)c(N)c2C1c1ccncc1` (stereo unspecified) to `COc1ccc(C(C)NC(=O)Nc2ccc(C(C)=O)cc2)cc1OC` (stereo unspecified), the “activity change, negative = cytotoxicity” value falls from 10.5% to -10.9%.

First: O=C(O)CCS(=O)(=O)c1nc(-c2cccs2)cc(C(F)(F)F)n1
Second: CC(C)n1c(N2CCN(C(=O)c3cccs3)CC2)nc2ccccc21
The “activity change, negative = cytotoxicity” value of the first is lower: -3.98% for the first, 12.8% for the second.

Compared with `CCn1c(=O)c(=O)n(CC)c2cc(S(=O)(=O)Nc3cc(C)ccc3C)ccc21`, `Cc1ccc(-c2nn(CCC(=O)Nc3cccnc3)c(=O)c3ccccc23)cc1` is lower in “activity change, negative = cytotoxicity” value: -3.21% for the first, -16.1% for the second.

With `COc1cccc(CNC(=O)c2ccc(NC(=O)C3=CSCCO3)cc2)c1` the “activity change, negative = cytotoxicity” value was 1.53%.

Going from `CN1c2ccc(-c3ccccc3)cc2[C@H]2[C@H](CCN2C(=O)Cc2ccccn2)[C@H]1CO` to `CN1c2ccc(-c3cccc(F)c3)cc2[C@@H]2[C@@H](CCN2C(=O)c2ccncc2)[C@H]1CO`, the “activity change, negative = cytotoxicity” value rises from 13.3% [at 23.5 µM] to 16.7% [at 23.5 µM].

For `O=C(C[C@@H]1C[C@H]2c3cc(NC(=O)c4cccnc4)ccc3O[C@H]2[C@@H](CO)O1)NCc1cc(F)ccc1F`, the “activity change, negative = cytotoxicity” value was -2.27% [at 23.5 µM].
